What follows are compounds tested against T1, AMP-activated protein kinase, AMPK (Homo sapiens) (UniProt P54646+O43741+P54619+Q9UGJ0+Q9Y478+Q13131+Q9UGI9). Conditions: at 1 µM.

Row | Compound | residual activity [%]
1 | O=C1C(Cl)=C(N2C(=O)CCC2=O)C(=O)c2ccccc21 | 99
2 | O=C(O)/C=C/c1cc(Br)c(Br)c(Br)c1Br | 94
3 | COc1ccc(-c2cnc3c(-c4ccsc4)cnn3c2)cc1 | 88
4 | Nc1n[nH]c2nc3ccccc3nc12 | 88
5 | O=C(c1cc2cc(O)ccc2[nH]1)c1cc2cc(O)ccc2[nH]1 | 13
6 | O=C(NC(NC(=S)Nc1ccc(F)c([N+](=O)[O-])c1)C(Cl)(Cl)Cl)C(c1ccccc1)c1ccccc1 (configuration not stated) | 89
7 | CCCCc1c(-c2ccc(OC)cc2)[nH]c2nccnc12 | 74
8 | CCCC(=O)Oc1ccc2[nH]c(C(=O)c3cc4ccccc4[nH]3)cc2c1 | 91
9 | NC(=O)Nc1sc(-c2ccc(F)cc2)cc1C(N)=O | 66
10 | O=C1Nc2ccc(Cl)cc2/C1=C/c1cc(Cl)c(O)c(Cl)c1 | 77
11 | CC(C)(C)n1nc(Cc2cccc3ccccc23)c2c(N)ncnc21 | 89
12 | Nc1ncnc2c1c(-c1ccc(Oc3ccccc3)cc1)cn2C1CCCC1 | 94
13 | O=C1NC(=O)c2c1c1c3ccccc3[nH]c1n1cncc21 | 38
14 | O=c1cc(N2CCOCC2)oc2c1ccc1ccccc12 | 105
15 | CN(C)S(=O)(=O)c1ccc2c(c1)/C(=C/c1cc3c([nH]1)CCCC3)C(=O)N2 | 45
16 | CCOC(=O)c1c(C)[nH]c(/C=C2\C(=O)Nc3ccccc32)c1C | 85
17 | O=C1NC(=O)C(c2c[nH]c3ccccc23)=C1c1c[nH]c2ccccc12 | 66
18 | CCN(CC)CCNC(=O)c1c(C)[nH]c(/C=C2\C(=O)Nc3ccc(Cl)cc32)c1C | 4
19 | CC(C)c1nn(-c2c(Cl)cccc2Cl)c2nc(Cc3ccc(OCCO)cc3)[nH]c(=O)c12 | 87
20 | c1ccc(-c2cnc(Nc3ccc(OCCN4CCCC4)cc3)s2)cc1 | 81
21 | Cn1sc(=O)n(Cc2ccccc2)c1=O | 89
22 | O=C1Cc2c([nH]c3ccc([N+](=O)[O-])cc23)-c2ccccc2N1 | 18
23 | O=C(CCCc1ccc(-c2ccccc2F)cc1)Nc1ccc(O)cc1 | 106
24 | Cn1c2ccccc2c2c3c(c4c5ccccc5n(CCC#N)c4c21)CNC3=O | 19

What follows are compounds tested against T1, AMP-activated protein kinase, AMPK (Homo sapiens). Conditions: at 10 µM.

Row | Compound | residual activity [%]
25 | O=C1C(Cl)=C(N2C(=O)CCC2=O)C(=O)c2ccccc21 | 101
26 | O=C(Nc1ccc(Cl)cc1)c1ccccc1NCc1ccncc1 | 72
27 | O=C(O)/C=C/c1cc(Br)c(Br)c(Br)c1Br | 76
28 | COc1ccc(-c2cnc3c(-c4ccsc4)cnn3c2)cc1 | 79
29 | Nc1n[nH]c2nc3ccccc3nc12 | 86
30 | O=C(c1cc2cc(O)ccc2[nH]1)c1cc2cc(O)ccc2[nH]1 | 3
31 | O=C(NC(NC(=S)Nc1ccc(F)c([N+](=O)[O-])c1)C(Cl)(Cl)Cl)C(c1ccccc1)c1ccccc1 (configuration not stated) | 77
32 | CCCCc1c(-c2ccc(OC)cc2)[nH]c2nccnc12 | 92
33 | CCCC(=O)Oc1ccc2[nH]c(C(=O)c3cc4ccccc4[nH]3)cc2c1 | 96
34 | NC(=O)Nc1sc(-c2ccc(F)cc2)cc1C(N)=O | 25
35 | O=C1Nc2ccc(Cl)cc2/C1=C/c1cc(Cl)c(O)c(Cl)c1 | 40
36 | CC(C)(C)n1nc(Cc2cccc3ccccc23)c2c(N)ncnc21 | 74
37 | COc1ccc(Cl)cc1NC(=O)Nc1cc(C)nc2ccccc12 | 91
38 | O=c1cc(N2CCNCC2)oc2c(-c3ccccc3)cccc12 | 71
39 | Nc1ncnc2c1c(-c1ccc(Oc3ccccc3)cc1)cn2C1CCCC1 | 63
40 | O=C1NC(=O)c2c1c1c3ccccc3[nH]c1n1cncc21 | 29
41 | O=c1cc(N2CCOCC2)oc2c1ccc1ccccc12 | 90
42 | CN(C)S(=O)(=O)c1ccc2c(c1)/C(=C/c1cc3c([nH]1)CCCC3)C(=O)N2 | 37
43 | CCOC(=O)c1c(C)[nH]c(/C=C2\C(=O)Nc3ccccc32)c1C | 74
44 | O=C1NC(=O)C(c2c[nH]c3ccccc23)=C1c1c[nH]c2ccccc12 | 10
45 | CCN(CC)CCNC(=O)c1c(C)[nH]c(/C=C2\C(=O)Nc3ccc(Cl)cc32)c1C | 4
46 | CC(C)c1nn(-c2c(Cl)cccc2Cl)c2nc(Cc3ccc(OCCO)cc3)[nH]c(=O)c12 | 74
47 | c1ccc(-c2cnc(Nc3ccc(OCCN4CCCC4)cc3)s2)cc1 | 28
48 | Cn1sc(=O)n(Cc2ccccc2)c1=O | 90
49 | O=C1Cc2c([nH]c3ccc([N+](=O)[O-])cc23)-c2ccccc2N1 | 36
50 | O=C(CCCc1ccc(-c2ccccc2F)cc1)Nc1ccc(O)cc1 | 99
51 | Cn1c2ccccc2c2c3c(c4c5ccccc5n(CCC#N)c4c21)CNC3=O | 16

These compounds were tested against T2, NUAK family SNF1-like kinase 1 (Homo sapiens) (UniProt O60285). Conditions: at 1 µM.
T2 sequence (whole entry): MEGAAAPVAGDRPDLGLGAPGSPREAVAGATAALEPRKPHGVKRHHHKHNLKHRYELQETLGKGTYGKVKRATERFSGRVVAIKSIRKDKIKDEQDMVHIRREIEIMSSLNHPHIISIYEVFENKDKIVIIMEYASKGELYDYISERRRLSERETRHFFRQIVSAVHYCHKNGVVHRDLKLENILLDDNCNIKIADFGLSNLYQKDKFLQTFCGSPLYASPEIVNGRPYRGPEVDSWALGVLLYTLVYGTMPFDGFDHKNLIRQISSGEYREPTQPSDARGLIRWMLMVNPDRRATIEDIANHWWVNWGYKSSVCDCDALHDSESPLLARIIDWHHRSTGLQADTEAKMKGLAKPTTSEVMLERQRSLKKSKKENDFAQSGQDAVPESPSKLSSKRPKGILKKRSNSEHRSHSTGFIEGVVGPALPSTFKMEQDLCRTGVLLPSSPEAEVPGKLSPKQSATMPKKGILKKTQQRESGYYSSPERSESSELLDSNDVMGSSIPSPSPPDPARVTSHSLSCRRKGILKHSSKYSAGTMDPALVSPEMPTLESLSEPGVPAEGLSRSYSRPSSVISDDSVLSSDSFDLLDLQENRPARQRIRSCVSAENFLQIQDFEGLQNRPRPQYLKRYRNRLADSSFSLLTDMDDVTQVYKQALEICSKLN

Row | Compound | residual activity [%]
52 | O=C1C(Cl)=C(N2C(=O)CCC2=O)C(=O)c2ccccc21 | 96
53 | O=C(O)/C=C/c1cc(Br)c(Br)c(Br)c1Br | 102
54 | Nc1n[nH]c2nc3ccccc3nc12 | 87
55 | O=C(c1cc2cc(O)ccc2[nH]1)c1cc2cc(O)ccc2[nH]1 | 65
56 | Oc1cccc(-c2nc(N3CCOCC3)c3oc4ncccc4c3n2)c1 | 98
57 | CCCCc1c(-c2ccc(OC)cc2)[nH]c2nccnc12 | 15
58 | CCCC(=O)Oc1ccc2[nH]c(C(=O)c3cc4ccccc4[nH]3)cc2c1 | 98
59 | COc1cc2nccc(Oc3ccc(NC(=S)NC(=O)c4ccccc4C)cc3)c2cc1OC | 81
60 | O=C1Cc2c([nH]c3ccc(Br)cc23)-c2ccccc2N1 | 13
61 | NCCNc1ncc(C(N)=O)c(Nc2cccc(C(F)(F)F)c2)n1 | 45
62 | O=C1Nc2ccc(Cl)cc2/C1=C/c1cc(Cl)c(O)c(Cl)c1 | 69
63 | CC(C)(C)n1nc(Cc2cccc3ccccc23)c2c(N)ncnc21 | 105
64 | COc1ccc(Cl)cc1NC(=O)Nc1cc(C)nc2ccccc12 | 94
65 | O=c1cc(N2CCNCC2)oc2c(-c3ccccc3)cccc12 | 91
66 | Nc1ncnc2c1c(-c1ccc(Oc3ccccc3)cc1)cn2C1CCCC1 | 83
67 | O=C1NC(=O)c2c1c1c3ccccc3[nH]c1n1cncc21 | 15
68 | O=c1cc(N2CCOCC2)oc2c1ccc1ccccc12 | 101
69 | CN(C)S(=O)(=O)c1ccc2c(c1)/C(=C/c1cc3c([nH]1)CCCC3)C(=O)N2 | 10
70 | CCOC(=O)c1c(C)[nH]c(/C=C2\C(=O)Nc3ccccc32)c1C | 88
71 | O=C1NC(=O)C(c2c[nH]c3ccccc23)=C1c1c[nH]c2ccccc12 | 83
72 | CCN(CC)CCNC(=O)c1c(C)[nH]c(/C=C2\C(=O)Nc3ccc(Cl)cc32)c1C | 6
73 | CC(C)c1nn(-c2c(Cl)cccc2Cl)c2nc(Cc3ccc(OCCO)cc3)[nH]c(=O)c12 | 96
74 | c1ccc(-c2cnc(Nc3ccc(OCCN4CCCC4)cc3)s2)cc1 | 74
75 | O=C1Cc2c([nH]c3ccc([N+](=O)[O-])cc23)-c2ccccc2N1 | 10
76 | O=C(CCCc1ccc(-c2ccccc2F)cc1)Nc1ccc(O)cc1 | 96
77 | Cn1c2ccccc2c2c3c(c4c5ccccc5n(CCC#N)c4c21)CNC3=O | 10
